Our source for the outcome and AC50 values is PubChem BioAssay (EPA / NIEHS).

In assay [1] the target is human Serotonin, 5-Hydroxytryptamine Receptor 7 (5HT7), HTR7 (gene 3363) (UniProt P34969). Put plainly: NVS_GPCR_h5HT7: NovaScreen (NVS) G Protein-Coupled Receptor Assay for human Serotonin, 5-Hydroxytryptamine Receptor 7 (5HT7) (AID 2283255).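 Also: hits reduce specific radioligand binding relative to DMSO.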 An outline of the steps: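 Filter-bound radioactivity counted after 1 h, with loss of specific radioligand binding fitted against DMSO. Membrane protein came from CHO cells expressing human 5HT7. Chemicals were tested first at 25 uM in duplicate, then in concentration series if active.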

In assay [2] the target is human Adrenergic, Alpha 2A Receptor (Adra2A), ADRA2A (gene 150) (UniProt P08913). Put plainly: NVS_GPCR_hAdra2A: NovaScreen (NVS) G Protein-Coupled Receptor Assay for human Adrenergic, Alpha 2A Receptor (Adra2A) (AID 2283257). A digest of the protocol:
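Displacement of a specific radioligand from HT29 membrane protein was counted by filter scintillation after 1 h. Compounds were screened in duplicate at 25 uM, and actives were retested in concentration series. Fitting was positive-direction against DMSO.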

Assay [3] addresses Type-1 angiotensin II receptor (Homo sapiens) (UniProt P30556). In words: NVS_GPCR_hAT1: NovaScreen (NVS) G Protein-Coupled Receptor Assay for human Angiotensin II receptor type 1 (AT1) (AID 2283263). A digest of the protocol: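 Hits from a 25 uM duplicate screen (threshold e.g. 30% inhibition) were run in concentration-response with 50 uM top concentration. Displacement of specific radioligand from KAN-TS membrane preparations measured after 3 h by filter scintillation, DMSO as baseline.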

Assay [4] concerns the target Beta-2 adrenergic receptor (Homo sapiens) (UniProt P07550). Put plainly: NVS_GPCR_hAdrb2: NovaScreen (NVS) G Protein-Coupled Receptor Assay for human Adrenergic, Beta 2 Receptor (Adrb2) (AID 2283261). A digest of the protocol:
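Compounds screened in duplicate at 25 uM, then actives in concentration series. Human beta-2 receptor from CHO material, cell-free; radioligand displacement after 1 h measured by filtration and scintillation against DMSO baseline.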

Assay [5] addresses human Dopamine Receptor D2 (DRD2), DRD2 (gene 1813) (UniProt P14416). In words: NVS_GPCR_hDRD2s: NovaScreen (NVS) G Protein-Coupled Receptor Assay for human Dopamine Receptor D2 (DRD2) (AID 2283266). A digest of the protocol: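 Test compound (25 uM, duplicate in the primary screen; concentration series at follow-up) competed with radioligand for human DRD2 in CHO-derived membrane protein. Filter-based scintillation counting was done 1.5 hours after dosing, with loss of signal analysed against DMSO.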

Assay [6] concerns the target human Endothelin Receptor Type B (ETB), EDNRB (gene 1910) (UniProt P24530). In words: NVS_GPCR_hETB: NovaScreen (NVS) G Protein-Coupled Receptor Assay for human Endothelin Receptor Type B (ETB) (AID 2283267). An outline of the steps: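 Filter-based scintillation readout of radioligand displacement, 4 h, using membranes from human astrocytoma cells. Actives from a 25 uM duplicate screen were retested in concentration-response (top 50 uM) relative to DMSO baseline.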

Results filed as inconclusive are left out. Activity calls are given as the source filed them. The calls were made as follows: active = hit-call score of the fitted dose curve at least 0.9, where 1 is the maximum; inconclusive = response in the unintended direction; inactive = score below 0.9.

Sequence of human Dopamine Receptor D2 (DRD2), DRD2 (gene 1813) (P14416 whole entry, looked up): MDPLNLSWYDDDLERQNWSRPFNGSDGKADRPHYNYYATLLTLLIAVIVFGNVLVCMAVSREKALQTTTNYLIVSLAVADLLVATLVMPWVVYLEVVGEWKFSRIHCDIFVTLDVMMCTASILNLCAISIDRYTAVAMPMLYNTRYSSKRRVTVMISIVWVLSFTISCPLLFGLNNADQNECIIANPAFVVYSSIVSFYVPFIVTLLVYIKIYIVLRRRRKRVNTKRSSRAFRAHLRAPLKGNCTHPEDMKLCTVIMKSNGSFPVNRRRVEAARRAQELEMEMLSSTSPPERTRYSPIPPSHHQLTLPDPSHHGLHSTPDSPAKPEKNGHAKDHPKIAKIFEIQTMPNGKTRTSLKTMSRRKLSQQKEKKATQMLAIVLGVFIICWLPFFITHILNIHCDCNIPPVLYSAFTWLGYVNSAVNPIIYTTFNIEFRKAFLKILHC
Sequence of human Serotonin, 5-Hydroxytryptamine Receptor 7 (5HT7), HTR7 (gene 3363) (P34969 whole entry, looked up): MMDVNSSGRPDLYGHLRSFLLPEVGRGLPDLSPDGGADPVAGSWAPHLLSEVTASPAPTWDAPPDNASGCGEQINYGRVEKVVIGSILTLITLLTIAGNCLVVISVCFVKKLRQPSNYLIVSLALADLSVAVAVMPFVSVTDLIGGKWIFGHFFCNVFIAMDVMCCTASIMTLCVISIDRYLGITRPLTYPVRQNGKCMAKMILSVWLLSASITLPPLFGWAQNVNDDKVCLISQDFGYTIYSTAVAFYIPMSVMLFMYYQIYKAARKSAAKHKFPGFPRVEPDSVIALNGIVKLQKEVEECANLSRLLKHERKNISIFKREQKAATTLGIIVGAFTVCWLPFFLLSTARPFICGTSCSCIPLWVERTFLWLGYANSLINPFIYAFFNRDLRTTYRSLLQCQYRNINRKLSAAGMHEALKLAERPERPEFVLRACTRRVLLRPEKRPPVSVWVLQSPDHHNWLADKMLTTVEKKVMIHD
Sequence of human Adrenergic, Alpha 2A Receptor (Adra2A), ADRA2A (gene 150) (P08913 whole entry, looked up): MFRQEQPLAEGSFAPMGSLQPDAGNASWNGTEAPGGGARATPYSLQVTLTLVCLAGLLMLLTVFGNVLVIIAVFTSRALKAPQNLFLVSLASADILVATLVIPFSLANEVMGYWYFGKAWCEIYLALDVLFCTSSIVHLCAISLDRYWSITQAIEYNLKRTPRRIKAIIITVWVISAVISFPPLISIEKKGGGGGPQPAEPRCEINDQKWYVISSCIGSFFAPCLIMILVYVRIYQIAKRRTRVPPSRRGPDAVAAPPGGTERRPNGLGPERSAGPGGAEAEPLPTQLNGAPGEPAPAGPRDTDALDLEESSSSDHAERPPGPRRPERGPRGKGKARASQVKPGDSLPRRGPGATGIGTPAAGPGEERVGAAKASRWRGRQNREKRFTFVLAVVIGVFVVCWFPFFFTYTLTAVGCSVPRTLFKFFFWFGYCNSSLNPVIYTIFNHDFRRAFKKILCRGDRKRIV
Sequence of Type-1 angiotensin II receptor (Homo sapiens) (P30556 whole entry, looked up): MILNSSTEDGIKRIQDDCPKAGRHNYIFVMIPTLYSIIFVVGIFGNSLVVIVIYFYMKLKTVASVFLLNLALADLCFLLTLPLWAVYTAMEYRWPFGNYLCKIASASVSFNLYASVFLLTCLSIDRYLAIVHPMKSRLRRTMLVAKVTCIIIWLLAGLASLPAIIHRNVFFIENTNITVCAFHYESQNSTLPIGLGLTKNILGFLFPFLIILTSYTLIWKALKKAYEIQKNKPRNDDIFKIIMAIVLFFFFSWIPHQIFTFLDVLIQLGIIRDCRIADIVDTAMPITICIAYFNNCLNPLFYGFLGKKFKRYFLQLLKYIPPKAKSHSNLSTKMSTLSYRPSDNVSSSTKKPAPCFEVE
Sequence of Beta-2 adrenergic receptor (Homo sapiens) (P07550 whole entry, looked up): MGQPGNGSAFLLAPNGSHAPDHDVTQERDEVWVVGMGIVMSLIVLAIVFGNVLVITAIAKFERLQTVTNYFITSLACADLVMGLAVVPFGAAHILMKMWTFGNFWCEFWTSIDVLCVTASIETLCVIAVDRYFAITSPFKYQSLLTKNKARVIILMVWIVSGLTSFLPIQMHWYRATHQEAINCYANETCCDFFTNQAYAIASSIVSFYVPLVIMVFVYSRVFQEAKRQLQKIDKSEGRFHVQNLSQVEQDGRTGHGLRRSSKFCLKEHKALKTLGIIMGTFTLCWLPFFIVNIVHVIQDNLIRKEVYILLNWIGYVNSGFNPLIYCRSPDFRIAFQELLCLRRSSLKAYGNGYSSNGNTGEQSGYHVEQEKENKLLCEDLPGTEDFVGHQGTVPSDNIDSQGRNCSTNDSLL
Sequence of human Endothelin Receptor Type B (ETB), EDNRB (gene 1910) (P24530 whole entry, looked up): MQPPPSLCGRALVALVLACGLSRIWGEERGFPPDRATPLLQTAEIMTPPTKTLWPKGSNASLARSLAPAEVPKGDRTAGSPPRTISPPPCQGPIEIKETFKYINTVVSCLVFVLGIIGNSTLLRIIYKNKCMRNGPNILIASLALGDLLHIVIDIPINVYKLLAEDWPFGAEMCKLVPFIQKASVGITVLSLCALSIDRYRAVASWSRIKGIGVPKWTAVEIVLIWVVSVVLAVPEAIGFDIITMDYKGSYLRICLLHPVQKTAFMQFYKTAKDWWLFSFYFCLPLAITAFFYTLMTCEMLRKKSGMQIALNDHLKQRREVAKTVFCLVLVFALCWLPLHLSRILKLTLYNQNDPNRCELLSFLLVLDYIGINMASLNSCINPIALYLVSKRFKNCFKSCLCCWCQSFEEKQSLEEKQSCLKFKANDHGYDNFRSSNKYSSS

Turning to `CSC(C)(C)C=NO`, the compound was classed as inactive in assay [1], in assay [2] and in assay [3].
Consider `Nc1cc2c3c(c1)C(c1ccccc1)=N[C@@H](NC(=O)c1cccnc1)C(=O)N3CC2`, for which the outcome in assay [1] was inactive.
A word on the AC50: it is the midpoint of the concentration-response curve, whichever way the signal moves. Turning to `CC(Cc1ccc(OCC(=O)O)cc1)NCC(O)c1csc(C(F)(F)F)n1` (centres undefined), the AC50 in assay [2] was 25 µM (active).
`ClC1=C(Cl)C2(Cl)C3C(Cl)C(Cl)CC3C1(Cl)C2(Cl)Cl` (centres undefined): the compound was classed as inactive in assay [4] and in assay [5].
Turning to `CCCN(CCC)c1c([N+](=O)[O-])cc(C(C)C)cc1[N+](=O)[O-]`, the call in assay [5] was inactive.
Turning to `CCCCN(CCCC)SN(C)C(=O)Oc1cccc2c1OC(C)(C)C2`, the result in assay [6] was inactive.
